Screening results deposited in PubChem by National Center for Advancing Translational Sciences (NCATS).
This is a sample that favours compounds with a hit; in the whole collection about 5.4% have one here.
Marburg entry inh: qHTS for inhibitors of binding or entry into cells for Marburg Virus. Marburg virus pseudotyped entry inhibition, cell reporter. Potency, µM (doses to about 37.8 µM), for the others: at the top dose activity change, negative = inhibition, usual class: inhibitors. actives 1.8% (n = 300,000); calls by dose curve; tested in HEK293 cells
FMDV antiviral: High Throughput Screening for Foot and Mouth Disease Virus Antivirals; FMDV antiviral cell-based qHTS; Potency, µM (doses to about 57.9 µM), for the others: top-dose activity change, negative = inhibition, actives largely listed as inhibitors; actives 1.2% (n = 410,000); calls by dose curve; tested in HEK293T cells; note: read-out not given here; nearly all actives have a fitted effect of over 45% in size
VACV mCherry inh: qHTS for Stage-Specific Inhibitors of Vaccinia Orthopoxvirus: mCherry Reporter Primary qHTS; Potency, µM (top dose mostly 36.5 µM), inactives show top-dose activity change, negative = inhibition, actives largely listed as inhibitors; actives 0.63% (n = 310,000); Vaccinia virus mCherry reporter infection, fluorescence; calls by dose curve; tested in A549 cells; note: nearly all actives have a fitted effect of over 35% in size
LASV entry inh: qHTS for Inhibitors of binding or entry into cells for Lassa Virus. Lassa virus pseudotype entry inhibition, cell reporter. Potency, µM (doses to about 37.9 µM), for inactives: top-dose activity change, negative = inhibition, actives largely listed as inhibitors. actives 1.2% (n = 300,000); calls by dose curve; tested in HEK293 cells; note: nearly all actives have a fitted effect of over 50% in size
Sm TGR inh: qHTS Assay for the Inhibitors of Schistosoma Mansoni Peroxiredoxins. AID 485364, 2010. purified TGR, DTNB reduction, TNB absorbance 405 nm. Potency, µM (series often up to 114 µM), for the others: at the highest dose activity change, negative = inhibition, most hits filed as inhibitors. actives 3% (n = 360,000); active = well fitted inhibition curve with a large enough effect; inconclusive = small, poorly fitted or top-dose-only effect; inactive = no such curve, though single readings can be large or run the other way; note: nearly all actives have a fitted effect of over 60% in size
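TGR 20 nM + NADPH 100 uM (dispensed conc.), cpd preinc 15 min RT; start with NADPH (500 uM addition) then DTNB (15 mM addition). Kinetic TNB absorbance, 405 nm filter. Four-parameter Hill fit across titration.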
Vaccinia Venus: qHTS for Stage-Specific Inhibitors of Vaccinia Orthopoxvirus: Venus Reporter Primary qHTS | AID 720580, 2013 | actives 0.46% (n = 330,000) | Vaccinia virus Venus reporter expression, fluorescence | Potency, µM (titrated, usually from 36.5 µM), inactives show top-dose activity change, negative = inhibition, actives largely listed as inhibitors; calls by dose curve; tested in A549 cells; note: nearly all actives have a fitted effect of over 30% in size
The depositor's hits bear a star; i = inactive; ? = inconclusive; . = no result given; ! = not active in a repeat; [ ] = another dose, or the depositor's remark. % is set by controls: 0 for no effect and ±100 for the full control effect; potency is the fitted concentration of half-maximal effect.

SMILES | Marburg entry inh | FMDV antiviral | VACV mCherry inh | LASV entry inh | Sm TGR inh | Vaccinia Venus
O=C(c1cnc(N2CCOCC2)c2ccccc12)N1CCN(c2ccccc2)CC1 | . | ? | -12% | -11%[46.1 µM] | -5% | -16%
S=c1[nH]c2cc3ccccc3cc2[nH]1 | . | 6% | . | . | 8.9µM*! | .
Cc1ccc(-c2nc(CS(=O)(=O)CC(=O)NC3CCCCC3C)c(C)o2)cc1 (configuration not stated) | . | -5% | ? | . | 35µM* | ?
CCCCC1(Cc2ccc(OC)c([N+](=O)[O-])c2)C(=O)N(c2ccccc2)N(c2ccccc2)C1=O | 14µM* | ? | -17% | ? | 17% | -15%
CCN(Cc1ccccc1)C(=O)C(CC(C)C)NS(=O)(=O)c1ccc2c(c1)CCN2C(C)=O (configuration not stated) | 15%[46.1 µM] | -8% | 1% | ? | -3% | -1%
O=C(NC1CCSc2ccccc21)c1cccc(Cl)c1 (configuration not stated) | -22%[46.1 µM] | ? | i | 16%[46.1 µM] | 7.9µM* | -3%
COC(=O)c1ccccc1NC(=O)CCS(=O)(=O)c1ccc(Br)cc1 | . | 10% | -6% | . | 10µM* | -16%
COc1cc(C)c2c(c1C=O)Oc1c(c(C)c(O)c3c1C(O)OC3=O)OC2=O (configuration not stated) | . | -3% | 2% | . | 20µM* | 0%
CCOC(=O)C1CCN(C(=O)Cn2ncc3c4ccccc4n(Cc4ccc(F)cc4)c3c2=O)CC1 | -9%[46.1 µM] | -26% | -3% | ? | 3% | -13%
O=C(N/N=C/c1cn(-c2cccs2)nc1-c1ccccc1)c1ccccc1O | 16µM* | 20µM* | 13µM* | 13µM* | -4% | ?
COc1ccc2c(C)c(CC(=O)NCCc3ccccc3)c(=O)oc2c1OC | 0%[46.1 µM] | -7% | -8% | 9%[46.1 µM] | 8% | -8%
Cc1cc(N2CCOCC2)nc2ccc(NC(=S)N3CCCCC3C)cc12 (configuration not stated) | 2.8µM* | 30% | -64% | ? | 7% | ?
Cc1ccc(-c2nc(CS(=O)(=O)CC(=O)NC3CC3)c(C)o2)cc1 | . | -20% | . | . | 32µM* | .
CCN(CC(=O)Nc1c(C(=O)OC)[nH]c2ccc(C)cc12)c1ccc2c(c1)OCO2 | -18% | -25% | . | -20% | 50µM* | .
CCCN1CC=C2C(C#N)=C(N)C(C#N)(C#N)C(c3cccc(OC)c3OC)C2C1 (configuration not stated) | -2% | -16% | i | -12% | ? | 1%
O=S(=O)(Nc1nc2n(n1)C(c1ccccc1)C=C(c1ccc(Cl)cc1)N2)c1ccccc1 (configuration not stated) | 10%[46.1 µM] | -16% | -4%[7.34 µM] | 7%[46.1 µM] | 45µM* | -1%[7.34 µM]
Cc1ccc(CNC(=O)CN(C)S(=O)(=O)c2ccc3c(c2)c(=O)n(C)c(=O)n3C)cc1 | -19%[46.1 µM] | 3% | -11% | 0%[46.1 µM] | -7% | -10%
Cc1ccc2[nH]c(CSc3nnc(NC(=O)COc4ccccc4C)s3)cc(=O)c2c1 | . | -28% | -6% | ? | -1% | -5%
CCCN1CNc2c(c(=O)[nH]c(=S)n2CCc2c(OC)cccc2OC)C1 | . | . | i | . | . | -13%
CN1c2ccccc2[C@@]2(O)C(=O)[C@@]1(C)[C@@H]1c3ccccc3C[C@H]12 | -28%[14.2 µM] | . | . | . | . | .
O=C(CC1(O)C(=O)N(CCc2ccccc2)c2ccc(Br)cc21)c1ccc(F)cc1 (configuration not stated) | ? | 4% | -16% | -13%[46.1 µM] | -2% | -16%
Oc1ccc(Br)cc1-c1ccnn1-c1ccccc1 | 8.9µM* | ? | ? | -9% | 5% | ?
CCN(CC(=O)Nc1ccc2c(c1)CCC2)Cc1nc2ccccc2c(=O)[nH]1 | ? | -15% | . | ? | 50µM* | .
O=c1c2ccccc2nc2n1C(CSCc1ccc(Cl)cc1Cl)CS2 (configuration not stated) | ? | 18µM* | . | -26% | ? | -22%
CC(C)(C)NCC(O)COc1ccccc1C(=O)CCc1ccccc1 (configuration not stated) | 10µM* | . | ? | -1% | 12% | ?
SMILES | Marburg entry inh | FMDV antiviral | VACV mCherry inh | LASV entry inh | Sm TGR inh | Vaccinia Venus
COc1ccc(S(=O)(=O)Nc2ccc(F)cc2)cc1N(C)S(=O)(=O)c1ccc(Cl)cc1 | 21µM* | . | ? | ? | 11% | ?
Cc1ccc(NC(=O)Cn2c(-c3nonc3N)nc3ccccc32)c(Br)c1 | 3%[46.1 µM] | -5% | -7% | 2%[46.1 µM] | -1% | -22%
Cc1ccc(NC(=O)CN2C(=O)CCc3cc(S(=O)(=O)N4CCCCC4)ccc32)cc1N(C)C | . | 0% | -21% | -3%[46.1 µM] | 3% | -11%
Cc1ccc2c(CNCCc3ccco3)c(C(=O)O)n(Cc3ccc(F)cc3)c2c1 | . | -17% | 4% | -4%[46.1 µM] | 40µM* | 5%
CN(C)c1ccc(N/C=C/C(=O)c2ccco2)cc1 | 3.7µM* | -82% | -12% | ? | -24% | -7%
O=C(O)c1ccc(N2CCN(Cc3ccc4c(c3)OCO4)CC2)c([N+](=O)[O-])c1 | 15%[46.1 µM] | -1% | -18% | -3% | 7% | -16%
c1ccc2c3c([nH]c2c1)CCCC3 | . | . | 43% | . | . | -10%
CCN(CC)c1nn2c(=O)c(C(=O)NCc3cccc(OC)c3OC)cnc2s1 | . | -22% | -14% | 3%[46.1 µM] | -4% | -13%
COc1cccc(C(=O)Nc2nc(-c3ccccc3)c(-c3ccccc3)o2)c1 | ? | -10% | . | ? | 1% | .
COc1ccc(C(c2c(NC(=O)c3ccco3)sc(C)c2C)N2CCOCC2)cc1 (configuration not stated) | -16% | -1% | -10% | ? | -16% | -10%
Cc1ccc(-c2nnc(N3CCN(C(=O)COc4cccc(C)c4)CC3)c3ccccc23)cc1 | ? | 25µM* | ? | ? | 7% | ?
COc1ccc(C(=O)COC(=O)c2ccc3c(c2)NC(=O)CS3)c(OC)c1 | ? | ? | -20% | -3% | -8% | -17%
C=CC[C@@H]1C=C[C@H](ON=C[C@@H](C)[C@H](OCc2ccccc2)C(C)C)[C@H](CO)O1 | -10%[14.2 µM] | . | . | ? | . | .
COc1ccc(N(Cc2ccccc2)C(=O)c2nc(SC)ncc2Cl)cc1 | ? | 0% | -12% | -24%[46.1 µM] | 5% | -6%
Cc1cc(C(=O)Nc2ccc(N3CCCCC3)cc2)no1 | ? | -51% | i | 11µM* | -5% | -2%
COc1ccc(-c2cc(-c3ccccc3)nc3c2COc2ccc(F)cc2-3)cc1 | -18%[46.1 µM] | -10% | -5% | 11%[46.1 µM] | 9% | 2%
O=C(N=NC(=O)c1ccc2c(O)n(CC3CCCO3)c(O)c2c1)c1cccnc1 (configuration not stated) | . | 10% | . | . | 4% | .
O=C(CCNc1cccc(Cl)c1)c1cccs1 | 13% | 38% | . | 18% | 5.6µM* | .
COc1ccc2cc(C#N)c(SCC(=O)OCc3ccccc3)nc2c1 | . | . | -25% | . | . | -10%
COc1cccc(CN2CCNC(=O)C2CC(=O)N(C)CC2CCOCC2)c1 (configuration not stated) | 15% | -17% | -13% | -3% | ? | -12%
CCN(CC)CCCNC(=O)CSc1c2c(nc3cc(Cl)ccc13)CCCC2 | ? | 32µM* | -13% | ? | ? | ?
